These results are taken from publication PMC7862700, “An all-to-all approach to the identification of sequence-specific readers for epigenetic DNA modifications on cytosine”.

Common to all, as to test: DAPPL (digital affinity profiling via proximity ligation, sequencing); 10 mM Tris-HCl pH 7.5, 50 mM NaCl, 1 mM DTT, 4% glycerol, room temperature, 30 min; GST-TFs on glutathione beads, 16-mer random dsDNA library, 0.1% formaldehyde crosslink after washing; high values mean tight binding
Conditions in all cases: protein: recombinant; tags: N-terminal GST; dsDNA, one strand shown

One assay concerns the target T1, ERG (Homo sapiens, UniProt P11308 1-479).
T1 sequence: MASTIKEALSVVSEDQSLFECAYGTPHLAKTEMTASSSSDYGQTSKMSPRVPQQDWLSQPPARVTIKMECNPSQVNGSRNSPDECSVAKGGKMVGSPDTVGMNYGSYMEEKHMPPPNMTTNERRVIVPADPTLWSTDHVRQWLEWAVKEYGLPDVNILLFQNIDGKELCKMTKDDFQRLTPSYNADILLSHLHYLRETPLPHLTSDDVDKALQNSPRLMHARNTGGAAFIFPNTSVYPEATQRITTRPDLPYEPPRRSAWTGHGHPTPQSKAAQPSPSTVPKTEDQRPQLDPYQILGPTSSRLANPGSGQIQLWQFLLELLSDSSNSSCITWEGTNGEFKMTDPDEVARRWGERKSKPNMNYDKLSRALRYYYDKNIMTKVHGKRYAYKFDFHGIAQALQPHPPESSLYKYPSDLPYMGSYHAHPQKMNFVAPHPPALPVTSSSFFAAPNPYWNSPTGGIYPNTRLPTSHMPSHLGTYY
The essentials: (§1)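 A tag-only sample was pooled with DNA-barcoded human transcription factors that had been expressed in yeast as GST fusions and captured on glutathione beads. The pools were incubated for 30 min at room temperature with 200 nmole of a random double-stranded 16-mer DNA library in Tris/NaCl/DTT/glycerol buffer, then washed, crosslinked with 0.1% formaldehyde, proximity-ligated (BsaI/T4 ligase, 1 h, 37 °C), PCR-amplified and sequenced on an Illumina NextSeq500. Binding signal is each hexamer's read frequency for a factor divided by its frequency for the tag-only sample.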

For another assay, the target named is SPIB (Homo sapiens, UniProt Q01892 1-262). The essentials: as §1
SPIB, sequence (Q01892 whole entry): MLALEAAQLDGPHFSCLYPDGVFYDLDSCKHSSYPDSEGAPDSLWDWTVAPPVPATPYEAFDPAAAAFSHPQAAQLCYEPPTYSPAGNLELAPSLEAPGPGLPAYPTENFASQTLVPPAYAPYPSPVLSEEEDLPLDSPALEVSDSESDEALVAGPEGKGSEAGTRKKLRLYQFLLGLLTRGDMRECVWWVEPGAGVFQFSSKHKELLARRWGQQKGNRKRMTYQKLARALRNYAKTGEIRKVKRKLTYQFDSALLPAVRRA
The target of the next assay is T2, ELK3 (Homo sapiens, UniProt P41970 1-407).
T2 sequence: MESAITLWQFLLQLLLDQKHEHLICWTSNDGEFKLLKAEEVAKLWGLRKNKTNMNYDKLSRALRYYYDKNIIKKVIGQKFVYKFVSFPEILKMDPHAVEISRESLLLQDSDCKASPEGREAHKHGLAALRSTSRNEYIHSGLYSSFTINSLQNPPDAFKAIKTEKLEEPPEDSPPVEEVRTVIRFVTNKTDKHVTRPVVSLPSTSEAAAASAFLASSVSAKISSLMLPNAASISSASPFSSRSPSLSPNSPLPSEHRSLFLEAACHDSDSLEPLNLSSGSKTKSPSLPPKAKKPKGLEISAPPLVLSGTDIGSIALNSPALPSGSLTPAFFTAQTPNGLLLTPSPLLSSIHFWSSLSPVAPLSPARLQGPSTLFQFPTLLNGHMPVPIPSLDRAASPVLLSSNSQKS
The gist of the method:
as §1

The target of the next assay is T3, SPIC (Homo sapiens, UniProt Q8N5J4 1-248).
T3 sequence: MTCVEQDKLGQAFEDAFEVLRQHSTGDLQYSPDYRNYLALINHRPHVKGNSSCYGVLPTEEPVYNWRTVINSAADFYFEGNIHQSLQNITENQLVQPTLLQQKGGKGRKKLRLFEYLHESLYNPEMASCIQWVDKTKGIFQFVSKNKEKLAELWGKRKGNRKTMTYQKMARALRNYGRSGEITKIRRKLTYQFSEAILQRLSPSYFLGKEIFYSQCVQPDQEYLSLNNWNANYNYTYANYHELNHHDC
The gist of the method:
as §1

The target in the next assay is ELF4 (Homo sapiens, UniProt Q99607 1-663). The essentials: as §1
ELF4, sequence (Q99607 whole entry): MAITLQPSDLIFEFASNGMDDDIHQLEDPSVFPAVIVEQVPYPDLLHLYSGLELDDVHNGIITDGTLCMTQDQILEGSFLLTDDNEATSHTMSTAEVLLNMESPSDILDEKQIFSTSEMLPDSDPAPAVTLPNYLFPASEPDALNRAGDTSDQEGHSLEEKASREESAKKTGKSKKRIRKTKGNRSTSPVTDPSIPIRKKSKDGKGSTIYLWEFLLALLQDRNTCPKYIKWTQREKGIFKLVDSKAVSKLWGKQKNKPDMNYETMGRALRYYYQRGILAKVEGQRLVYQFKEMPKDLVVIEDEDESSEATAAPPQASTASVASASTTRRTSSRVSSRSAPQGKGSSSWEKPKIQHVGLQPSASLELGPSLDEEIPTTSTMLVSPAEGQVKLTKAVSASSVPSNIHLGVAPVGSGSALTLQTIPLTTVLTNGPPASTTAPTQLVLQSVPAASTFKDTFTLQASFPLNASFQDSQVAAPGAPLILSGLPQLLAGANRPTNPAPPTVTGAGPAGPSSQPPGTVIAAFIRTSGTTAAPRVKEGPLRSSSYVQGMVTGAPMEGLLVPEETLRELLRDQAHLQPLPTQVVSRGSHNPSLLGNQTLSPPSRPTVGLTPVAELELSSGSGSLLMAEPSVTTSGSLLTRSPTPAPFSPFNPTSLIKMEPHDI
A further assay concerns the target T4, ELK4 (Homo sapiens, UniProt P28324-2 1-405).
T4 sequence: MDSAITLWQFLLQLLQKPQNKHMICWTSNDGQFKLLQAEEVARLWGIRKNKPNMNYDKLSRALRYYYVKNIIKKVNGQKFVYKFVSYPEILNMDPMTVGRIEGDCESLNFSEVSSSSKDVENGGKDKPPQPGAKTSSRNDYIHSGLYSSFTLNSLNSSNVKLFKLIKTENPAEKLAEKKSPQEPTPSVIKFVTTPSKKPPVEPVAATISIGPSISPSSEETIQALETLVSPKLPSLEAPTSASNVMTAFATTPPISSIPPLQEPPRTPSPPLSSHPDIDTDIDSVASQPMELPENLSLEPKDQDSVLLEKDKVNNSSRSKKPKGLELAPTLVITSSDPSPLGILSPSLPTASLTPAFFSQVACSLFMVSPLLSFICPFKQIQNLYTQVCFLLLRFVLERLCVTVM
The essentials: as §1

The next assay has as its target T5, ELF3 (Homo sapiens, UniProt P78545 1-371).
T5 sequence: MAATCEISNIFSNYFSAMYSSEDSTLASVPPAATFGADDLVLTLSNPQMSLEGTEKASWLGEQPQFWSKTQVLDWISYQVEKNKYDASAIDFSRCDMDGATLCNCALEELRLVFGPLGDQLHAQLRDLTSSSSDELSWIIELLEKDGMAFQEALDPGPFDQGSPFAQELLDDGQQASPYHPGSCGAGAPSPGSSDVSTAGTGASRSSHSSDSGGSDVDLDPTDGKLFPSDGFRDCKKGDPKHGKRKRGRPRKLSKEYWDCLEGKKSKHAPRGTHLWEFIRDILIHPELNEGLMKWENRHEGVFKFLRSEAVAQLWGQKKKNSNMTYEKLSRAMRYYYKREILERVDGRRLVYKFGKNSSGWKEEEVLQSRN
The essentials: as §1

A further assay deals with ETV1 (Homo sapiens, UniProt P50549 1-477). The gist of the method: as §1
ETV1, sequence (P50549 whole entry): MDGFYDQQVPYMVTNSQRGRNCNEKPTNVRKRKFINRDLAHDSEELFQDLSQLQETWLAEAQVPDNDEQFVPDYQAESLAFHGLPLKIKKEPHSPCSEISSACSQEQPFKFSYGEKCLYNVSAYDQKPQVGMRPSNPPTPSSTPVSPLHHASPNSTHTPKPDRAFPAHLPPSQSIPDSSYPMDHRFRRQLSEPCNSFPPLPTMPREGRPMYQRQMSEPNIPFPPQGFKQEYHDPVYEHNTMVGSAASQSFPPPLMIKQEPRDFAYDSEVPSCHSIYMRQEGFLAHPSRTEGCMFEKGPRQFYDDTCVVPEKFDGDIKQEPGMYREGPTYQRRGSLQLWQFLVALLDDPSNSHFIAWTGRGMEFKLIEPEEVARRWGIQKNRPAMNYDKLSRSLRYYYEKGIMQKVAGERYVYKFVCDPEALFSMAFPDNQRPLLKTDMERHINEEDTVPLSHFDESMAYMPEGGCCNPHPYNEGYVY
A further assay deals with T6, ERF (Homo sapiens, UniProt P50548 1-548).
T6 sequence: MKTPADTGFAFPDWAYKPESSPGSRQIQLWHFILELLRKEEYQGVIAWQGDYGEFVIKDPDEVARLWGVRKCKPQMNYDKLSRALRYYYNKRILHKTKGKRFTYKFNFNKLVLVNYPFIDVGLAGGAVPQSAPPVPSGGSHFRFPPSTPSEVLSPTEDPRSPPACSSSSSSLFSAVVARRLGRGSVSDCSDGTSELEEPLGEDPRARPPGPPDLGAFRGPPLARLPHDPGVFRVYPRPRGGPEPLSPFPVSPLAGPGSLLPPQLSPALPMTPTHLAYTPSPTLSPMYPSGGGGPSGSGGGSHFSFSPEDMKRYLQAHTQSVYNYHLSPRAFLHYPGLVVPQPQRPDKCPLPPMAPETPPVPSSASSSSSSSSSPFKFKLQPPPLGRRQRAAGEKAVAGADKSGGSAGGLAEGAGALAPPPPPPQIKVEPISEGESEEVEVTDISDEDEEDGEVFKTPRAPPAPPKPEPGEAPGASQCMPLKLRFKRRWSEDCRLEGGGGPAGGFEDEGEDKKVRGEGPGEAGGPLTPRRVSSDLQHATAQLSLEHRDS
The essentials: as §1

A further assay concerns the target T7, ETV3L (Homo sapiens, UniProt Q6ZN32 1-361).
T7 sequence: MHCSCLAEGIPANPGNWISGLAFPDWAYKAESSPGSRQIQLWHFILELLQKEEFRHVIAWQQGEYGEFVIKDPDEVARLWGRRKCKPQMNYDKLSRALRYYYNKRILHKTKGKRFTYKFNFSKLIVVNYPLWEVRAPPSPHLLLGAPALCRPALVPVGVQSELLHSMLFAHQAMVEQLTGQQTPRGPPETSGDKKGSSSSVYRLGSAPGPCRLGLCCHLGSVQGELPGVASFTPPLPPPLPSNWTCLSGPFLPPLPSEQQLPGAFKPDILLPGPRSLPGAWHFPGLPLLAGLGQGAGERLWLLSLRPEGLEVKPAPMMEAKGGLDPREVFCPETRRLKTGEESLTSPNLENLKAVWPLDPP
The gist of the method:
as §1

The next assay addresses T8, SPDEF (Homo sapiens, UniProt O95238 1-335).
T8 sequence: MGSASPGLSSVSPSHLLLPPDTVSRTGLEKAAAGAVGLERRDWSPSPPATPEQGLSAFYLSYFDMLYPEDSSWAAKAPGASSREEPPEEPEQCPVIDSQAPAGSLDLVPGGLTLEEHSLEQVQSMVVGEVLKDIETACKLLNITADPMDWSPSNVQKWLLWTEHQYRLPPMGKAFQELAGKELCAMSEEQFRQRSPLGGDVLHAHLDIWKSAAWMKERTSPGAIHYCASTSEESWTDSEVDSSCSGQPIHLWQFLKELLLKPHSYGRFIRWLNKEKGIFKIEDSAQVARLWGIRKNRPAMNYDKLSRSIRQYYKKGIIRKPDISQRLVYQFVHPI
The gist of the method: as §1

The next assay deals with T9, ETV7 (Homo sapiens, UniProt Q9Y603 1-341).
T9 sequence: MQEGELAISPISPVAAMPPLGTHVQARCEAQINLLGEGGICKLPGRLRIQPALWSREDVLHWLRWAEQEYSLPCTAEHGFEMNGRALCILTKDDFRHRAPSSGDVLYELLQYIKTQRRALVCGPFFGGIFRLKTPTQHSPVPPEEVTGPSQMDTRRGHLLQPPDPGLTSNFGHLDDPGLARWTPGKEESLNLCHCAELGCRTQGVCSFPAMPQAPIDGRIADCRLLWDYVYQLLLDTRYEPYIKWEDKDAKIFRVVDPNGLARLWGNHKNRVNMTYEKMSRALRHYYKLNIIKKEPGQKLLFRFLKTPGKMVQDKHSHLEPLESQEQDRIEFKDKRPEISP
The essentials:
as §1

Another assay has as its target T10, ETV3 (Homo sapiens, UniProt P41162-2 1-143).
T10 sequence: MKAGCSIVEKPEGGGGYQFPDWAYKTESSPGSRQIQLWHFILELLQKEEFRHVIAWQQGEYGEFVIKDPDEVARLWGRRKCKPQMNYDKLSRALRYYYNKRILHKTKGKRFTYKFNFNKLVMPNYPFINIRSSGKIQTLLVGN
The gist of the method: as §1

A further assay has as its target ETV6 (Homo sapiens, UniProt P41212 1-452). The essentials:
as §1

ETV6, sequence (P41212 whole entry): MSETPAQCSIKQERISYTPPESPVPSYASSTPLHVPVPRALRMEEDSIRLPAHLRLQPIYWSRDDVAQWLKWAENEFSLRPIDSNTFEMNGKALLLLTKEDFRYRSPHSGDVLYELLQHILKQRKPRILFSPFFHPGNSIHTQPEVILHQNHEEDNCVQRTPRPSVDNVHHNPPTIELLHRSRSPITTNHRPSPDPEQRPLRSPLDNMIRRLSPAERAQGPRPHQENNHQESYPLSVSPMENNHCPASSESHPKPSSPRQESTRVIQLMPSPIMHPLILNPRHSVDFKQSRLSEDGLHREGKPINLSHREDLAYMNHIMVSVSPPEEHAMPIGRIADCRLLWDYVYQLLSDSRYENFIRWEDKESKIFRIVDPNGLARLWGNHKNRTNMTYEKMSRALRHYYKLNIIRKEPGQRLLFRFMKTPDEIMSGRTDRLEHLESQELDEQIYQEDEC

For the sequence TCGAGC, the binding signal was 1.03 fold enrichment (6-mer frequency, TF over GST control) with ERG; 1.1 fold enrichment (6-mer frequency, TF over GST control) in the assay with SPIB; 1.01 fold enrichment (6-mer frequency, TF over GST control) with ELK3; 1.04 fold enrichment (6-mer frequency, TF over GST control) with SPIC; 1.03 fold enrichment (6-mer frequency, TF over GST control) with ELF4; 1.11 fold enrichment (6-mer frequency, TF over GST control) with ELK4. The binding signal is 1 fold enrichment (6-mer frequency, TF over GST control) with ELF3; 1.08 fold enrichment (6-mer frequency, TF over GST control) with ETV1; 1.03 fold enrichment (6-mer frequency, TF over GST control) in the assay with ERF; 1.15 fold enrichment (6-mer frequency, TF over GST control) with ETV3L; 1.08 fold enrichment (6-mer frequency, TF over GST control) with SPDEF; 1.09 fold enrichment (6-mer frequency, TF over GST control) in the assay with ETV7. The binding signal with ETV3 is 1.03 fold enrichment (6-mer frequency, TF over GST control); with ETV6, 1.02 fold enrichment (6-mer frequency, TF over GST control).
